GLP-1R agonist: qHTS of GLP-1 Receptor Agonists; HEK293 GLP-1R CRE-luciferase, luminescence, 4-6 h; cells express a hypersensitive GLP-1R form; Potency, µM (titrated, usually from 45.6 µM), usual class: activators; 380,000 compounds, 0.007% hits
PTHR1 ag: qHTS for PTHR1 Agonists: Primary Screen. HEK293 GP2 PTHR1 cells, GloSensor cAMP luminescence, 1 h. Potency, µM (top dose mostly 115 µM), hits mostly activators. 410,000 compounds, 0.075% hits. AID 743266, 2014; also: nearly all actives have a fitted effect of over 55% in size
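HEK-293-derived GP2 cells expressing PTHR1 and a GloSensor cAMP reporter, 3,000/well, plated overnight, given luciferin plus IBMX (each 0.5 mM as added) for 1 h at 37 °C, then compound for 1 h at 37 °C. Luminescence was read after 15 min at room temperature.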
GLP1R inv ag: qHTS of GLP-1 Receptor Inverse Agonists (Inhibition Mode); 410,000 compounds, 1.6% hits; Potency, µM (titrated, usually from 38.3 µM), usual class: inhibitors; HEK293 GLP-1R CRE-luciferase, luminescence, 24 h; GLP-1R form is constitutively active; Glucagon-like peptide 1 receptor (Homo sapiens), P43220; also: nearly all actives have a fitted effect of over 55% in size
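GLP-1R inverse agonism mode: basal reporter luminescence in engineered HEK293 cells measured after one day of compound exposure at 37 deg C, with a 12 min room-temperature detection step.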
TSHR antag: Antagonists of the Thyroid Stimulating Hormone Receptor: HTS campaign; TSHR-expressing cells, TSH-stimulated cAMP HTRF, 2 h; stronger effect = lower value; activity change, negative = inhibition, % at 11.5 µM; 330,000 compounds, 0.2% hits; AID 504810, 2011;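 active = activity change below a set negative limit, meaning inhibition stronger than a set level, cut at about -70% in these data; inconclusive = activity change between two set negative limits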
Target sequence (P16473 whole entry, looked up): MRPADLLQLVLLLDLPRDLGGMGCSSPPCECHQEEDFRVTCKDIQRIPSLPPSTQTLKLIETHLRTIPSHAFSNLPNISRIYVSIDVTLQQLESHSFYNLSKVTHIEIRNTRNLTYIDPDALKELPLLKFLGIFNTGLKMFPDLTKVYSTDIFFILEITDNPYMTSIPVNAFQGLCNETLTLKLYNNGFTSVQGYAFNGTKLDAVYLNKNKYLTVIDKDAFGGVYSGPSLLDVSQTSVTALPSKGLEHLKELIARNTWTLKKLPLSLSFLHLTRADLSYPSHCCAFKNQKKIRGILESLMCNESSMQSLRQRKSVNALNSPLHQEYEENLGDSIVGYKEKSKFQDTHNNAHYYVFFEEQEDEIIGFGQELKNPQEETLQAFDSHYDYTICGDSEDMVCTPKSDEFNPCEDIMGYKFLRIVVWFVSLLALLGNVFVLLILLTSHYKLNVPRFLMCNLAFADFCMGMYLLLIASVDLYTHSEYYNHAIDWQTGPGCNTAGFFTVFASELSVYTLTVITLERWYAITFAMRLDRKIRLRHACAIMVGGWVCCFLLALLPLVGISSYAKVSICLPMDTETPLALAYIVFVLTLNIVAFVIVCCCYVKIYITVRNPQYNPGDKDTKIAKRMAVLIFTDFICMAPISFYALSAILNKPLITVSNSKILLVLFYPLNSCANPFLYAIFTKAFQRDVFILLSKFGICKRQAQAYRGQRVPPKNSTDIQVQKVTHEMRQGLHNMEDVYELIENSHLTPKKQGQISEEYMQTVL
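Inhibition of cAMP made by TSHR-expressing cells under TSH stimulation (4nM final, EC80; 2 h, 37 deg C) is quantified with a one-step lysis HTRF kit, anti-cAMP cryptate versus cAMP-d2.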
GLP1R cytotox: qHTS of GLP-1 Receptor Inverse Agonists: Cytotox Screen; HEK293 cAMP-luciferase reporter cells, luminescence, 24 h; Potency, µM (doses to about 38.3 µM), most hits filed as inhibitors; 410,000 compounds, 0.13% hits; AID 624418, 2012;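 also: loss of luciferase light is scored as toxicity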
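Here, cytotoxicity is scored as loss of luminescence. The MLSMR collection was tested on cells seeded in medium containing 10% Nu serum, with a 24 hr compound exposure preceded by 12 hours of culture.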
Each line names hits and unclear results; the compound was inactive in the other large screens. The list is not random: actives were taken first. Their share in the collection is about 1.8%. Unless noted, calls follow the shape of the dose curve; as a rule, active = well fitted curve in the direction sought with a large enough effect; inconclusive = small, poorly fitted or top-dose-only effect, or another doubt; inactive = no such curve, though single readings can be large; an effect the other way counts as inactive or inconclusive.

COc1ccc(C(=O)NCCn2cc(SCC(=O)Nc3ccccc3)c3ccccc32)cc1OC	none (no result: TSHR antag)
Cc1cc(C)c(-n2nnnc2SCC(=O)c2cccs2)c(C)c1	GLP1R inv ag 12.6µM
O=C1c2ccccc2-c2onc3c(N4CCN(CCO)CC4)cc(N4CCN(C(=O)c5ccco5)CC4)c1c23	GLP1R inv ag 11.2µM, GLP1R cytotox inconclusive
Cc1cc(C)c(NC(=O)CSc2nc3ccccc3c3nc(-c4ccccc4)nn23)c(C)c1	none (no result: GLP-1R agonist, TSHR antag)
Cc1cccc(CN2CCc3c([nH]c4ccccc34)C2CC(C)C)n1 (centres undefined)	GLP1R inv ag 11µM
COc1ccccc1N1CCN(C(=O)c2ccc(COc3cccc4c3OC(C)(C)C4)cc2)CC1	GLP1R inv ag 7.1µM
CCOc1ccc(/C=N/NC(=S)NC2CC3C=CC2C3)cc1 (centres undefined)	GLP1R inv ag 3.2µM
COc1cccc(-n2c(=O)c3c(C)c(C)sc3n(CC(=O)NCCc3ccc(OC)c(OC)c3)c2=O)c1	none (no result: GLP-1R agonist, TSHR antag)
Cc1cc(C)c2sc(N(CCN(C)C)C(=O)c3c(F)cccc3F)nc2c1	GLP1R inv ag 7.1µM
O=C(CSCc1ccc(F)cc1)N1CCc2c([nH]c3ccccc23)C1c1ccccc1 (centres undefined)	GLP1R inv ag 7.9µM (no result: GLP-1R agonist, TSHR antag)
CCc1nn2c(=O)c(S(=O)(=O)Nc3ccc(Br)cc3F)c(C)nc2s1	none (no result: GLP-1R agonist, TSHR antag)
O=C(N/N=C/c1c[nH]c2ccccc12)C1CC1(c1ccccc1)c1ccccc1 (centres undefined)	GLP1R inv ag 4.5µM, GLP1R cytotox inconclusive
O=S(=O)(c1ccc(-c2csc(=Nc3ccc(OC(F)(F)Cl)cc3)n2CCCO)cc1)N1CCCC1	GLP1R inv ag 10µM (no result: GLP-1R agonist, TSHR antag)
O=C(Oc1c(-c2ccccc2)oc2ccccc2c1=O)c1ccccc1	GLP1R inv ag 5µM
CCOc1ccc(N(CC)S(=O)(=O)N2CCCC(C(=O)Nc3ccc(OC)c(OC)c3)C2)cc1 (centres undefined)	none (no result: GLP-1R agonist, TSHR antag)
Clc1ccc(Cn2ncc3c(N4CCCC4)ncnc32)cc1	none
CC(=O)O[C@]1(C(=O)CO)[C@@H](C)C[C@H]2[C@@H]3CCC4=CC(=O)C=C[C@]4(C)[C@@]3(F)[C@@H](O)C[C@]21C	none (no result: PTHR1 ag, GLP1R inv ag, TSHR antag, GLP1R cytotox)
COc1ccc(CCC(=O)N2CCc3c([nH]c4ccccc34)C2c2ccc(F)cc2)cc1 (centres undefined)	GLP1R inv ag 10µM (no result: GLP-1R agonist, TSHR antag)
CCOCCSc1c(C)cnc2c1c(=O)n(C)c(=O)n2C	none (no result: GLP-1R agonist, TSHR antag)
CCOCCCNC(=O)Cn1nc(C)n2c(cc3cc(C)ccc32)c1=O	none (no result: GLP-1R agonist, TSHR antag)
COc1ccc(OC)c(S(=O)(=O)N2CCN(c3ccccc3)CC2)c1	none
CC(=O)Nc1ccc(S(=O)(=O)Nc2c(NC3CCCCC3)c3ccccc3oc2=O)cc1	TSHR antag -89
CN(C)CCN(C(=O)c1cccc2ccccc12)c1nc2cc3c(cc2s1)OCO3	GLP1R inv ag 10µM
CC(C)c1nn2c(=O)cc(COC(=O)c3ccc(NC(=O)COc4ccccc4)cc3)nc2s1	none (no result: GLP-1R agonist, TSHR antag)
CCOc1ccccc1CNC(=O)C1CCN(c2nc3ccccc3nc2C(F)(F)F)CC1	none (no result: GLP-1R agonist, TSHR antag)
Clc1ccc(CCNC(c2ccc(Cl)cc2)c2nnc(-c3ccccc3)o2)cc1 (centres undefined)	GLP1R inv ag inconclusive (no result: GLP-1R agonist, TSHR antag)
O=C(CS(=O)c1ccc(C(F)(F)F)cc1[N+](=O)[O-])Oc1ccccc1 (centres undefined)	GLP1R inv ag inconclusive, TSHR antag -71
COc1cccc(NC(=O)C(Sc2nnc(Nc3ccccc3C)s2)c2ccccc2)c1 (centres undefined)	GLP1R inv ag 10µM, GLP1R cytotox inconclusive
CCc1ccc(Oc2c(C(F)(F)F)oc3c(CN4CCC(C)CC4)c(O)ccc3c2=O)cc1	none (no result: TSHR antag)
CCOCN(C(=O)Cn1c(CC(C)C)nc2ccccc21)c1c(C)cccc1CC	GLP1R inv ag 11µM (no result: TSHR antag)
Cc1cc(C)c(NC(=O)CCn2c(=O)c3cccn3c3cccnc32)c(C)c1	none (no result: GLP-1R agonist, TSHR antag)
CN(C)CCCNc1cc(-c2ccccc2)nc2cc(-c3cccc(F)c3)nn12	GLP1R inv ag 3.55µM, GLP1R cytotox inconclusive
COc1ccc(CCN2C(=O)CN(C3CCC(C)CC3)C(=O)C2c2ccc(OC(C)C)c(OC)c2)cc1OC (centres undefined)	none (no result: GLP-1R agonist, TSHR antag)
CCOc1ccccc1N(CC)C(=O)c1cc2c(=O)n(CC)c3ccccc3c2s1	GLP1R inv ag 10µM, GLP1R cytotox inconclusive (no result: TSHR antag)
Cc1ccc2c(c1)C(O)(c1c(C)[nH]c3ccccc13)C(=O)N2 (centres undefined)	GLP1R inv ag 3.2µM
COc1ccc(-c2nc(SCC(=O)Nc3ccc4c(c3)OCO4)c(-c3ccccc3)[nH]2)cc1	GLP1R inv ag inconclusive (no result: GLP-1R agonist, TSHR antag)
Cc1ccccc1NC(=O)c1ccccc1NC(=O)c1cccs1	none
CCc1ccc(NC(=S)NC2CC3CCCC(C2)N3Cc2ccccc2)cc1 (centres undefined)	GLP1R inv ag inconclusive, GLP1R cytotox inconclusive
Cc1cnc(CN2CCc3c([nH]c4ccccc34)C2CC(C)C)[nH]1 (centres undefined)	GLP1R inv ag inconclusive
Cc1ccc(C(=O)N2CCC(Cc3ccccc3)CC2)cc1[N+](=O)[O-]	GLP1R inv ag 10µM
COc1cccc(OC)c1C(=O)Nc1ccc2c(c1)N(S(=O)(=O)c1cccs1)CCC2	TSHR antag -112
CC(C)c1ccc(CN2CCN(C(=O)CCl)CC2)cc1	GLP1R inv ag 5.6µM, GLP1R cytotox inconclusive
CCOc1ccccc1CNC(=O)C1CCN(S(=O)(=O)c2ccc3c(ccn3C)c2)CC1	none (no result: GLP-1R agonist, TSHR antag)
O=S(=O)(Nc1cccc(-c2ccc(N3CCCCCC3)nn2)c1)c1ccc(F)cc1	GLP1R inv ag inconclusive, TSHR antag -83
CC(C)c1ccc(NC(=O)C2CCCN2S(=O)(=O)c2ccc3nc(-c4ccccc4)[nH]c3c2)cc1 (centres undefined)	GLP1R inv ag 8.9µM (no result: GLP-1R agonist, TSHR antag)
COc1cccc(OC)c1OCCCCN1CCC(Cc2ccccc2)CC1	GLP1R inv ag inconclusive
CC1CCN(S(=O)(=O)c2cc(C(=O)NCc3ccccc3)n(C)c2)CC1	none (no result: TSHR antag)
CCNC(=O)CC1C(=O)N(c2ccccc2)C(=O)N1CCC(C)C (centres undefined)	none
COc1cc(/C=C2/C(=O)NN(c3ccccc3)C2=O)cc(Br)c1O	GLP1R inv ag inconclusive
COc1ccc(CN2C(=O)C(CC(=O)NCCCCc3ccccc3)CC(C(=O)N(C(C)C)C(C)C)=C2C)cc1 (centres undefined)	GLP1R inv ag 11µM (no result: TSHR antag)
